# Screening results: PubChem, National Center for Advancing Translational Sciences (NCATS)
# KDM5B inh: inhibitors of human KDM5B histone demethylase; Potency, µM (titrated, usually from 57.7 µM), actives largely listed as inhibitors; KDM5B demethylase, FDH-coupled NADH fluorescence (FDH is formaldehyde dehydrogenase); 220,000 compounds, 2.6% hits; AID 1347165; Q9UGL1; active = well fitted inhibition curve with a large enough effect; also: 0% is about no effect; nearly all actives have a fitted effect of over 70% in size
# Target sequence (Q9UGL1 whole entry, looked up): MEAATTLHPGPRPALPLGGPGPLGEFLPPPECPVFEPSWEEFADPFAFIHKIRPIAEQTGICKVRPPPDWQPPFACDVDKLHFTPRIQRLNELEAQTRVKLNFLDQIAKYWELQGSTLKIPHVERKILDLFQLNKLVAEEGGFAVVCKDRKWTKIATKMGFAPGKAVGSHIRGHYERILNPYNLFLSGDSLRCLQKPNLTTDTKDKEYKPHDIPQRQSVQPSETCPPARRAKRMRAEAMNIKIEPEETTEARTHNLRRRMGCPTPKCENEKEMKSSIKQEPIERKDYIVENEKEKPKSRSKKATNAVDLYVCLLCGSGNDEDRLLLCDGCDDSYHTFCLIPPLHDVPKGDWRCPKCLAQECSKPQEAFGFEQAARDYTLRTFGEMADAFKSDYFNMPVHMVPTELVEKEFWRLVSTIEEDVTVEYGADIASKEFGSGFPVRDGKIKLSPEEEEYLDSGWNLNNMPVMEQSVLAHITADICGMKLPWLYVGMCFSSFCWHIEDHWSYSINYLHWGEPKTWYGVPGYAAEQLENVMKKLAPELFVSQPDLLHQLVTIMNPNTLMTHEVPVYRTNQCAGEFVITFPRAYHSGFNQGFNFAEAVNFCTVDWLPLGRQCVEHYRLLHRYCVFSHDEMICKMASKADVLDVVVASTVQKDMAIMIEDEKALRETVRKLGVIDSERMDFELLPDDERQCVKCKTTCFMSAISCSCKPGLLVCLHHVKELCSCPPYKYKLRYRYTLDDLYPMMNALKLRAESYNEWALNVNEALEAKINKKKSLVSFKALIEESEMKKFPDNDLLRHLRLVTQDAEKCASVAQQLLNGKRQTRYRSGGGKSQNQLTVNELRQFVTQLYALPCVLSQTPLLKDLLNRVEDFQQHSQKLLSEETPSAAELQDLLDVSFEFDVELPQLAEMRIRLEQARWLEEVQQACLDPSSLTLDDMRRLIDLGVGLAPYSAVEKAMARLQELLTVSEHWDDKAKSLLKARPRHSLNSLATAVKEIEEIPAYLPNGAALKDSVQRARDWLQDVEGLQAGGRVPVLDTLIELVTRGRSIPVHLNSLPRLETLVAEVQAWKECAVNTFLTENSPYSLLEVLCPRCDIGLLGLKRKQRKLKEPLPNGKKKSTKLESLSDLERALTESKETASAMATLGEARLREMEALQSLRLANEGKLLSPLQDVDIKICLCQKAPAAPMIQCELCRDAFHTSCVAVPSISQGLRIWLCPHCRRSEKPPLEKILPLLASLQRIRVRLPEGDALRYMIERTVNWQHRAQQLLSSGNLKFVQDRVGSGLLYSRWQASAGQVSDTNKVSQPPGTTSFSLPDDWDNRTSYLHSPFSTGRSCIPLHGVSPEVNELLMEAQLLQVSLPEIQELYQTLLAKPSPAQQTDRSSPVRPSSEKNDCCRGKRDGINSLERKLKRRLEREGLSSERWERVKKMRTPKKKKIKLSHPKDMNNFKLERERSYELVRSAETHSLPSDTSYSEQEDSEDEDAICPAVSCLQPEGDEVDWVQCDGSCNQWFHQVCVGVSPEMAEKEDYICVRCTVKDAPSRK
#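 qHTS format, multiple compound concentrations. Buffer 50 mM HEPES pH 7.5/0.01% Tween-20; 200 nM KDM5BΔAP final; 10 min compound preincubation; substrate-mix levels 12.5 µM peptide, 25 µM α-KG, 0.25 mM NAD⁺; 30 min RT; ΔRFU.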
# Starred values were filed as active, the others as inactive; i = inactive. Only a selection was taken, and hits are over-represented in it overall. Potency is read from the fitted curve at half-maximal effect.
SMILES,KDM5B inh
O=C([C@@H]1C[C@H](Oc2ccccc2)CN1C(=O)Cc1c[nH]c2ccccc12)N1CCOCC1,i
O=C(CSc1nc(C2CC2)n(-c2ccccc2)n1)N1CCN(c2ccc(F)cc2)CC1,i
CCOC(=O)c1ccccc1NC(=O)CSc1nc2ccncc2[nH]1,i
O=C1CC2(CCN(C(=O)c3ccccc3)CC2)Oc2ccccc21,31.6µM*
CC1C(=O)CCN(CCO)C1C (centres undefined),i
O=C(NCCc1cccs1)C1CC=CCC1 (centres undefined),i
CC(C)(C)c1ccc(NC(=O)O[C@@H]2CO[C@H]3[C@@H]2OC[C@@H]3Nc2nccc(-c3ccc4c(c3)OCO4)n2)cc1,28.2µM*
CCOc1ccc(CN2CCN(c3nc(C)cc(NC)n3)CC2CCO)cc1 (centres undefined),i
O=c1cc(-c2cccnc2)oc2c(-c3ccccc3F)nccc12,35.5µM*
O=c1ncn(CC2CC2)c2ccc(-c3ccc4c(c3)OCO4)nc12,i
O=C1NCCCCCN(C(=O)Cc2ccccc2)[C@H]2CCC[C@@H]12,i
COc1ccccc1C(=O)N1CCCCC1c1noc(COc2ccc(C)cc2)n1 (centres undefined),i
COc1ccc(-c2ccnc3nc(-c4ccccc4OC)nn23)cc1OC,28.2µM*
O=C(CC(CC(=O)c1ccccc1)c1cccs1)c1ccccc1,i
COc1ccc(-c2ccc(COc3ccc4c(cnn4CCC(=O)O)c3)cc2)c(Cl)c1,i
Cn1nnnc1C1CCCN(C(=O)C2CCCC2)C1 (centres undefined),28.2µM*
Cc1nn(-c2ccccc2)c(C)c1CN(C)C(=O)CNC(=O)c1ccc(C(C)(C)C)cc1,i
Cc1cccc(N2C(=O)CSC23CCN(C(=O)C2CC2)CC3)c1,25.1µM*
CC(/C=N/Nc1ccc([N+](=O)[O-])cc1[N+](=O)[O-])=C\c1ccco1,i
CC(C)c1ccc(/C=C/C(=O)c2ccc(O)c(CCCl)c2)cc1,i
O=C(NC1CCCN(c2cc(-c3ccccc3)[nH]n2)C1)c1ccc(Br)cc1 (centres undefined),i
Cc1ccc(Cl)cc1N1CCN(C(=O)CN(C)c2nnc(N3CCCC3=O)s2)CC1,i
CCc1cccc(NC(=O)N2CCC(OC3CCN(S(C)(=O)=O)CC3)CC2)c1,i
Cc1cc(C)c2c(=O)n(CC(=O)Nc3ccc(C)c(F)c3)c(=O)n(-c3ccccc3)c2n1,i
CCC(C)c1ccc(NC(=O)CCc2ncc(-c3ccccc3F)o2)cc1 (centres undefined),i
SMILES,KDM5B inh
CN(C)C[C@@H]1CN(c2ncccn2)C[C@H]1NS(=O)(=O)c1cccnc1,25.1µM*
COc1ccc(OCc2ccc(C(=O)NCc3ccccc3)cc2)cc1,i
CCc1nc2c(c(-c3ccc(Cl)cc3)n1)CN(C(=O)CCl)CC2,i
O=C(NC1CCN(C(=O)N2CC3CC(C2)[C@H]2CCCC(=O)N2C3)CC1)C1CCC1 (some centres undefined),i
N#Cc1ccccc1NC(=O)C1CCCC1,i
N#Cc1ccc(C(=O)N2CCC3(CC2)CN(c2ccncn2)CC3CO)cc1 (centres undefined),i
Cc1cc(C(=O)NCc2ccc(C)o2)c2cccc(-c3ccccc3)c2n1,i
CCCCCCC1COC(c2ccc(Br)cc2)OC1 (centres undefined),i
COc1ccccc1-c1nc2nccc(-c3ccc(Cl)cc3)n2n1,31.6µM*
O=C(Nc1ccc(Cl)cc1)N1CCCN(c2nc3ncccc3o2)CC1,i
CCCNC(=S)Nc1cccc(Cl)c1,i
CN(C)C(C(=O)N1CCN(Cc2ccccc2C#N)CC1)c1ccc(F)cc1 (centres undefined),i
COc1ccccc1-c1[nH]nc2ncc(-c3ccccc3C)nc12,31.6µM*
Cc1cccc(N(C)C(=O)Cn2c(-c3cccc(Cl)c3)nc(C)c(CCO)c2=O)c1,i
CCOC(=O)C1=C(C)N(C2CCCCC2)C(=O)C1(NC(=O)C1CC1)C(F)(F)F (centres undefined),i
Cc1ccc2cccc(NC(=O)C(C)Oc3ccc(C(C)C)cc3)c2n1 (centres undefined),i
O=C(Cc1c[nH]c2ncc(-c3ccc(Oc4ccccc4)cc3)cc12)N1CCOCC1,39.8µM*
CN(C)c1ccc(CN2CCNc3cc(Nc4ccccc4)ncc3C2)cc1,39.8µM*
COc1cccc(-c2nc(-c3cc4ccccc4o3)cs2)c1OC,i
Cc1cn2nc(C(=O)N3CCC(C(=O)NC4CCCC4)CC3)cc2c(=O)[nH]1,i
CCCC(C)NC(=O)C1CCN(C(=O)C(C)(C)C)CC1 (centres undefined),i
Cc1cc(C(=O)NCC(C)C)c2c(C3CCCNC3)noc2n1 (centres undefined),i
O=C(Cc1ccc(F)cc1)NC1CCN(c2nc3ncccc3o2)CC1,28.2µM*
CC1(C(=O)NCc2cnccn2)CCCc2cnc(Nc3ccccc3F)nc21 (centres undefined),i
O=C([C@@H]1C[C@H](Oc2ccccc2)CN1C(=O)c1ccc2ccccc2n1)N1CCOCC1,i
SMILES,KDM5B inh
O=C(CCC[C@@H]1[C@H]2CCCN3CCC[C@@H](CN1C(=O)c1ccccc1)[C@@H]23)NCCN1CCCCC1,i
Cc1cccc(C)c1-c1nnc2ccc(C(=O)NC3CC3)cn12,i
COc1ccc(-c2ccc3nnc(CNC(=O)c4ccoc4)n3n2)cc1,31.6µM*
CN(C)C[C@@H]1CN(c2ncccn2)C[C@H]1NC(=O)c1cccc(Cl)c1,28.2µM*
O=C(NCc1cccs1)c1ccccn1,i
O=C(NCc1cnn(-c2ccccc2)c1)C1CCN(S(=O)(=O)c2ccc(F)cc2)CC1,i
c1cnc2nc(-c3ccncc3)[nH]c2c1,31.6µM*
CC(=O)N[C@@H]1CN(S(=O)(=O)c2sccc2C)C[C@H]1c1ccc(C)o1,i
CCOc1ccccc1C(=O)N1CCC2(CC1)N(C)C(=O)CS2(=O)=O,i
CCc1ccccc1NC(=O)C1c2ccccc2C(=O)N(CCOC)C12CCCCC2 (centres undefined),i
Cc1cc(F)ccc1-c1[nH]nc2ncc(-c3cn[nH]c3)nc12,28.2µM*
Cc1ccc(NC(=O)c2cc[n+]([O-])cc2)cc1Cl,i
CCNc1nc(-c2[nH]c(C)c(C(=O)OC)c2C)cs1,i
COc1ccc(-c2[nH]nc3ncc(-c4cccc(N(C)C)c4)nc23)c(C)c1,i
COc1cccc(-c2nc(-c3c(C)noc3C)cc3[nH]c(C)cc23)c1OC,i
O=C(O)c1cc(-c2cccc(CO)c2)cc(S(=O)(=O)N2CCOCC2)c1,i
Cc1noc(C)c1CCC(=O)N[C@@H]1CCOC[C@H]1Oc1ccccn1,i
COc1ccccc1CNC(=O)CSc1nnc2ccc(-c3ccc4c(c3)OCO4)nn12,i
O=C(Cc1coc2cc3c(cc12)CCC3)OCc1cccc([N+](=O)[O-])c1,i
COc1ccc(NC(=O)CCSc2nnc3scc(-c4ccc(Cl)cc4)n23)cc1,i
Cc1[nH]c2ccc(C(=O)NCC(=O)NC(C)C)cc2c1C,i
COc1cccc(-c2nc3cnccn3c2NCCC(=O)N2CCc3ccccc32)c1,22.4µM*
C=C(C)Cn1c(SCCCCCC)nc2c1c(=O)[nH]c(=O)n2C,i
N#CC1=C(N)OC2=C(C(=O)CCC2)C1c1ccc(-c2c(Cl)cc(Cl)cc2Cl)o1 (centres undefined),i
